Most compounds without a hit are left out; they make up all but 8% or so of the library.
LASV entry inh: inhibitors of Lassa virus binding or cell entry; Lassa virus pseudotype entry inhibition, cell reporter; 300,000 tested, 1.2% active; AID 540256; Potency, µM (titrated, usually from 37.9 µM), inactives show at the highest dose activity change, negative = inhibition, hits mostly inhibitors; calls by dose curve; tested in HEK293 cells; further: potency means the concentration at half of the fitted maximal effect; on the % scale 0 is the no-effect control and ±100 the full control effect; nearly all actives have a fitted effect of over 50% in size
FMDV antiviral: antivirals against foot and mouth disease virus. FMDV antiviral cell-based qHTS. Potency, µM (doses to about 57.9 µM), inactives show at the top dose activity change, negative = inhibition, most hits filed as inhibitors. 410,000 tested, 1.2% active; calls by dose curve; tested in HEK293T cells; further: read-out not given here; potency means the concentration at half of the fitted maximal effect; on the % scale 0 is the no-effect control and ±100 the full control effect; nearly all actives have a fitted effect of over 45% in size
Marburg entry inh: Marburg virus entry inhibition; Marburg virus pseudotyped entry inhibition, cell reporter; Potency, µM (top dose mostly 37.8 µM), inactives show at the highest dose activity change, negative = inhibition, hits mostly inhibitors; 300,000 tested, 1.8% active; AID 540276; calls by dose curve; tested in HEK293 cells; further: potency means the concentration at half of the fitted maximal effect; on the % scale 0 is the no-effect control and ±100 the full control effect
HCV inh: blocks hepatitis C virus; Huh7.5.1 HCVcc-Cre infection, luciferase reporter, 44 h; Potency, µM (top dose mostly 41.8 µM), without a hit: at the top dose activity change, negative = inhibition, usual class: inhibitors; 340,000 tested, 3.4% active; further: potency means the concentration at half of the fitted maximal effect; on the % scale 0 is the no-effect control and ±100 the full control effect
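After 44 h co-culture of compound, cells and HCVcc-Cre (~0.5 moi), substrate is added for 15 min at room temperature and luciferase measured over 15 sec. Cells were seeded at 1,000/well and pre-cultured 4 h.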
HCMV antiviral: blocks human cytomegalovirus replication; HFF cells, HCMV-luciferase reporter, 72 h; stronger effect = lower value; activity change, negative = inhibition, % at 57.5 µM; 410,000 tested, 4.5% active; in the data active means activity change below about -60%; inconclusive means no clear call, values can overlap the other calls; inactive means above about -39%; further: on the % scale 0 is the no-effect control and ±100 the full control effect
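Inhibition of viral replication was scored as loss of reporter luminescence in HFFs infected with HCMV-luciferase (MOI 1 PFU/cell) for 72 h; compounds tested at 2 doses, normalized to buffer and Salinomycin controls.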
SARS PLpro yeast: inhibitors of SARS-CoV papain-like protease in yeast; S. cerevisiae expressing SARS-CoV PLpro, growth rescue; Potency, µM (titrated, usually from 32.9 µM), inactives show at the highest dose activity, positive = growth rescue, hits mostly activators; 330,000 tested, 0.19% active; AID 485353; calls by dose curve; further: potency means the concentration at half of the fitted maximal effect; 0% is about no effect; nearly all actives have a fitted effect of over 55% in size
HCV inh confirm: confirmation of hepatitis C virus inhibitors. Potency, µM (doses to about 41.8 µM), inactives show top-dose activity, negative = inhibition, most hits filed as inhibitors. HCVcc-Cre infectious virus cell assay, luciferase, inhibition. 640 tested, 78% active. shares compounds with HCV inh; further: potency means the concentration at half of the fitted maximal effect; nearly all actives have a fitted effect of over 80% in size
HCV cytotox: counter-screen for HCV inhibitors: host cell cytotoxicity | shares compounds with HCV inh | HCV host cell line cytotoxicity counterscreen | Potency, µM (top dose mostly 41.8 µM), inactives show at the top dose activity change, negative = cytotoxicity, usual class: inhibitors | 640 tested, 22% active;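 further: potency means the concentration at half of the fitted maximal effect; 44 h compound exposure; on the % scale 0 is the no-effect control and ±100 the full control effect; nearly all actives have a fitted effect of over 55% in size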
Starred values were filed as active, the others as inactive; ? = inconclusive; / = no result given; [ ] = dose if it differs, or a comment. Unless noted, the call rests on the fitted dose curve; in most records, active means well fitted curve in the direction sought with a large enough effect; inconclusive means small, poorly fitted or top-dose-only effect, or another doubt; inactive means no such curve, though single readings can be large; an effect the other way counts as inactive or inconclusive.

SMILES	LASV entry inh	FMDV antiviral	Marburg entry inh	HCV inh	HCMV antiviral	SARS PLpro yeast	HCV inh confirm	HCV cytotox
CCCOc1ccc(/C=C/C(=O)Nc2ccc([N+](=O)[O-])cc2)cc1	?	5.6µM*	1.8µM*	3.5µM*	-70*	-11%	7.9µM*	20µM*
COC(=O)C1=C(c2ccc(-c3ccccc3)c(F)c2)C[C@@H]2CC[C@H]1N2C(=O)NCc1cccc2ccccc12	/	-19%	/	?	86	3%	11µM*	44%
CCN(CC)CCN1C(=O)C(=O)/C(=C(\O)c2ccc(F)cc2)[C@@H]1c1ccncc1	/	/	-20%	/	/	/	/	/
CC#CCOC(=O)c1c(C)nc2sc3c(c2c1N)CCC(O)C3 (centres undefined)	?	?	-38%	7.1µM*	?	/	22µM*	?
CCOc1ccccc1NC(=O)c1cccc2ccccc12	-11%	-5%	-17%	?	-32	-13%	/	/
COc1ccc(NC(=O)CSc2ncc3c(n2)-c2ccccc2N(C)S3(=O)=O)cc1Cl	-14%[46.1 µM]	-26%	/	/	7	/	/	/
Nc1c(C(=O)NCCc2ccccc2)nnn1CC(=O)Nc1ccc(Cl)cc1	?	1%	/	/	-29	/	/	/
Cc1ccc(C(C)NC(=O)c2ccco2)cc1 (centres undefined)	-8%	10%	7%	6.3µM*	13	-4%	-24%	-10%
COc1ccc(CCNC(=O)Cc2ccc(NC(=O)N3CCSc4ncccc43)cc2)cc1OC	4%[46.1 µM]	-4%	/	/	0	/	/	/
CCN(CC)S(=O)(=O)c1ccc(OC)c(NC(=O)CSc2cc(Cl)ccc2Cl)c1	?	-3%	?	?	?	2%	22µM*	22%
Cc1sc(NC(=O)Cc2ccc3c(c2)OCO3)nc1-c1ccc2c(c1)CCN2C(=O)c1cccc(F)c1	1%	?	?	4µM*	?	14%	3.5µM*	?
CCSc1ncc(Cl)c(C(=O)Nc2ccccc2)n1	6%	-19%	12%	-8%	-19	26%	/	/
CCN1C(=O)CC(C(C)C)N(C2CCCC2)c2nc(Nc3ccc(C(=O)NC4CCN(C)CC4)cc3OC)ncc21 (centres undefined)	/	?	/	17%[8.37 µM]	/	/	/	/
O=C(NCc1ccccc1)c1ccc2c(c1)CCN2S(=O)(=O)c1ccc(Cl)cc1	?	-12%	-2%[46.1 µM]	/	-22	/	/	/
CCOc1ccccc1OCC(=O)OCC(=O)c1c(N)n(CC(C)C)c(=O)n(C)c1=O	/	?	/	?	-4	-3%	?	-90%
CC1(C)CC(=O)C([C@H]2C3=C(CC(C)(C)CC3=O)Oc3ccccc32)C(=O)C1	/	-10%	-5%[46.1 µM]	/	/	/	/	/
COc1ccc(C(=S)N2CCOCC2)cc1OS(=O)(=O)c1ccc(Br)cc1	9%	?	-25%	?	-35	-7%	/	/
COc1ccc(C(=O)Nc2cc(OC)cc3cccnc23)cc1	/	16%	/	?	138	0%	14µM*	4%
COc1cc(CN2CC(=O)N(c3ccc(C)c(Cl)c3)C2=S)cc(OC)c1OC	-32%[46.1 µM]	-23%	-17%[46.1 µM]	-14%	-32	-4%	/	/
CCOC(=O)c1c[nH]c2ccc3ccccc3c2c1=O	/	7%	/	-7%	25	?	/	/
CCc1nc2nc(C)cc(Nc3ccc(OC)cc3)n2n1	-17%[46.1 µM]	-10%	1%[46.1 µM]	/	-5	/	/	/
CSc1nc2nc(C)cc(-c3ccccc3)n2n1	11%	-22%	4%	7.9µM*	-26	-3%	?	15%
CC[C@H](C)Cc1cn([C@@H](CCCN=C(NC(=O)OC(C)(C)C)NC(=O)OC(C)(C)C)C(=O)NCCCCCCCCCCC(=O)N2CCN(C(=O)OC(C)(C)C)CC2)nn1	/	-12%	/	0%	/	0%	/	/
Cc1cc(C)n(-c2ccc(NC(=O)C3CCN(Cc4ccc(C)o4)CC3)cc2)n1	/	-7%	/	-23%	-10	0%	/	/

Screening data from PubChem.
